Source: PubChem BioAssay AID624255 (Broad Institute, 2012)
Values joined by “and” are separate entries in the source; they are usually repeats but may differ in a detail not shown here. Identical values can stand only once. The whole screen tested about 77,000 compounds, of which about 4,600 (6%) were called active. Not shown: some 1% with an inconclusive outcome. Shown is part of a subset that was picked to be rich in actives. Values without a mark were called inactive.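 The calls were made as follows: active = mean inhibition above about 93%, with at least 55% of replicates each passing it (limit read from the data, passing the limit was not always enough); inconclusive = only one of those two conditions holds; inactive = neither condition holds.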

Test: T. cruzi intracellular proliferation inhibitors, primary screen, cell-based, beta-gal Tulahuen parasites, NIH3T3 host, luminescence (AID 624255)
Details: T. cruzi beta-gal in NIH3T3, GalScreen luminescence, 90 h; at 8.34 µM; hits give high values
Work on `O=C(Cc1ccncc1)N1CCCCN2[C@@H](CO)[C@H](c3ccc(-c4ccncc4)cc3)[C@@H]2C1` yielded an inhibition of 60.5%. With `COc1ccc(-c2ccc([C@H]3[C@H](CO)N4CCCCN(C(=O)Cc5ccncc5)C[C@@H]34)cc2)cc1` the inhibition was 102% (active). Compound `COC(=O)C[C@@H]1CC[C@@H]2NC[C@@H](O)COC[C@H]2O1` has an inhibition of 54.8%. For `COC(=O)[C@@H]1[C@@H](CO)[C@@H]2Cn3c(ccc(-c4ccc(F)cc4)c3=O)[C@H]1N2C(C)=O`, the inhibition was -2.43%. In the case of `COC(=O)[C@H]1[C@H](CO)[C@H]2Cn3c(ccc(-c4cccc(F)c4)c3=O)[C@@H]1N2Cc1ccccc1`, the inhibition is reported as 8.82%. For `N#Cc1cccc(-c2ccc([C@H]3[C@@H](CO)N4CCCCN(C(=O)Cc5cccnc5)C[C@@H]34)cc2)c1`, the inhibition was 61.2%. With `O=C(Cc1cccnc1)N1CCCCN2[C@@H](CO)[C@H](c3ccc(C#CC4CCCC4)cc3)[C@@H]2C1` the inhibition was 110% (active). For `C/C=C/c1ccc([C@H]2[C@H](CO)N3CCCCN(C(=O)Cc4ccncc4)C[C@@H]23)cc1`, the inhibition was 126% (active). With `COc1cccc(-c2ccc3n(c2=O)C[C@@H]2[C@@H](CO)[C@H](C(=O)O)[C@H]3N2C(=O)c2cnccn2)c1` the inhibition was 39.3%. Compound `O=C(O)[C@H]1[C@H](CO)[C@H]2Cn3c(ccc(-c4ccccc4F)c3=O)[C@@H]1N2C(=O)c1cccnc1` has an inhibition of 30%. `O=C(Cc1ccncc1)N1CCCCN2[C@H](CO)[C@@H](c3ccc(C#CC4(O)CCCC4)cc3)[C@H]2C1` gave an inhibition of 63%. Work on `COC(=O)[C@H]1[C@H](CO)[C@H]2Cn3c(ccc(-c4ccccc4F)c3=O)[C@@H]1N2C(=O)C1CCC1` yielded an inhibition of 44.2%. With `O=C(O)[C@H]1[C@H](CO)[C@H]2Cn3c(cccc3=O)[C@@H]1N2C(=O)c1ccccc1` the inhibition was 42.5%. Work on `O=C(Cc1ccccn1)N1CCCCN2[C@H](C1)[C@H](c1ccc(-c3ccccc3F)cc1)[C@@H]2CO` yielded an inhibition of 16.7%. Work on `COC(=O)[C@H]1[C@H](CO)[C@H]2Cn3c(ccc(C4=CCCC4)c3=O)[C@@H]1N2C(=O)CC1CC1` yielded an inhibition of 11.8%. For `O=C(Cc1ccccn1)N1CCCCN2[C@@H](CO)[C@@H](c3ccc(C#Cc4ccccc4)cc3)[C@@H]2C1`, the inhibition was 110% (active). In the case of `O=C(Cc1ccncc1)N1CCCCN2[C@@H](CO)[C@H](c3ccc(C#CC4(O)CCCC4)cc3)[C@@H]2C1`, the inhibition is reported as 93.8%. Compound `O=C(Cc1ccccc1)N1CCCCN2[C@H](C1)[C@H](c1ccc(C#CC3(O)CCCC3)cc1)[C@@H]2CO` has an inhibition of 84.7%. Work on `COc1cccc(-c2ccc([C@H]3[C@H]4CN(C(=O)Cc5ccncc5)CCCCN4[C@H]3CO)cc2)c1` yielded an inhibition of 80.9%. For `C[C@H]1CN([C@@H](C)CO)C(=O)CCCn2nncc2CO[C@H]1CN(C)C(=O)Oc1cccc2ccccc12`, the inhibition was -20.3% and -6.68%. `COC(=O)[C@@H]1[C@@H](CO)[C@@H]2Cn3c(ccc(C4=CCCCC4)c3=O)[C@H]1N2CC1CC1` showed an inhibition of 48.5%. Compound `OC[C@@H]1[C@H]2c3ccccc3NC[C@H]2N1Cc1cccnc1` has an inhibition of 77.8%. With `O=C(Cc1ccccc1)N1CCCCN2[C@H](CO)[C@H](c3ccc(C#Cc4ccccc4)cc3)[C@H]2C1` the inhibition was 94.6%. In the case of `COc1ccc(C#Cc2ccc([C@H]3[C@H](CO)N4CCCCN(C(=O)Cc5ccccc5)C[C@@H]34)cc2)cc1`, the inhibition is reported as 109% (active). For `C[C@H]1CN([C@@H](C)CO)C(=O)CCCn2nncc2CO[C@H]1CN(C)C(=O)Oc1ccccc1`, the inhibition was 32% and -17.3%.
